Several values for one entry are separate records, joined by “and”; a condition that tells them apart may be missing. Identical values can stand only once. Results filed as inconclusive are left out. Activity calls are given as the source filed them.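 How the source made its calls, unless noted: active means differentiation response of at least 50%, scaled between solvent and reference control, from cells with both markers; inactive means the rest.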

We go through four compounds from PubChem BioAssay.

The nature of assay [1]: yeast TOR pathway RPL19A-GFP modulators, primary screen, cell-based, S. cerevisiae, multiplex flow cytometry (AID 1862; in the data active means percent of DMSO control GFP below about 86%;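 further: lower values mimic rapamycin by blocking the RPL19A rise seen in DMSO cells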). The note with it: S. cerevisiae RPL19A-GFP strain, flow cytometry fluorescence, 3 h; at 10 µM; stronger effect = lower value. (In general: A flow cytometer gives signals particle by particle.)
Assay [2] is described as follows: modulators of MEP2-GFP levels in yeast, primary screen, S. cerevisiae, multiplex flow cytometry (AID 1867;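 active means GFP response, as percent of the DMSO control, above the screen-wide mean plus 3 SD, about 139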;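 further: median GFP channel fluorescence of barcode-gated MEP2-GFP cells measured by flow cytometry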). The note with it: S. cerevisiae MEP2-GFP strain, 3 h, at 10 µM, stronger effect = higher value, 100% means same as DMSO wells.
A short description of assay [3]: modulators of CIT2-GFP expression in yeast, primary screen, S. cerevisiae, GFP fusion, multiplex flow cytometry (AID 1870;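 active means percent response above a set limit, the screen-wide mean plus 3 SD, cut at about 130% in these data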;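 further: barcoded CIT2-GFP strain pooled with four other GFP strains with rapamycin as positive control; median GFP fluorescence per well over plate mean of DMSO wells so 100% = DMSO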). The note with it: 3 h, at 10 µM, stronger effect = higher value.
The nature of assay [4]: modulators of LAP4-GFP expression in yeast, primary screen, S. cerevisiae, multiplex flow cytometry (AID 1873;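 active means GFP signal, as percent of the solvent control, above the screen mean plus 3 SD, about 149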). The note with it: 3 h, at 10 µM, stronger effect = higher value.
Assay [5] in a line: modulators of AGP1-GFP expression in yeast TOR pathway, primary screen, cell-based, multiplex flow cytometry, S. cerevisiae (AID 1887;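 active means GFP signal above the screen-wide mean plus 3 SD, that is over about 124.5% of the solvent control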;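 further: AGP1-GFP fusion strain of S. cerevisiae within a five-strain barcoded multiplex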). The note with it: 3 h, at 10 µM, stronger effect = higher value.
A short description of assay [6]: inhibitors of CD8+ T cell-vesicle binding, pilot screen, LFA-1/ICAM-1 modulator project, MLPCN validation set, flow cytometry (AID 2523;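 active means response below a set limit, under 55% cells CD8-positive and vesicle-bound, and CD8 cells' 90th-percentile brightness under 279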;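 on vesicle binding response: mean PE anti-B7-1 fluorescence of CD8+ cells relative to row control; 100% = QL9-loaded vesicles with DMSO vehicle in the same plate row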). The conditions noted are these: 2C mouse CD8+ T cells, at 7 µM, stronger effect = lower value; double positive events: measured here: CD8+/vesicle+ event percentage.
Assay [7] addresses Integrin beta-1 (Homo sapiens) + Integrin alpha-4 (Homo sapiens) (UniProt P13612+P05556). Kind of assay: inhibition of HUTS-21 binding to VLA-4, pilot screen, VLA-4 allosteric modulator project, U937 cells, HUTS-21 mAb, flow cytometry, validation set (AID 2674;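 active means inhibition above 50%, about 3 SD of the validation set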;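 further: antibody binding induced by the VLA-4 ligand LDV present at three times its Kd; 0% = LDV ligand with antibody and no compound and 100% = antibody without LDV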). The note with it: HUTS-21 LIBS mAb binding, at 6.7 µM, stronger effect = higher value, binding induced by LDV ligand.
Assay [8] can be described thus: superoxide lowering in aged yeast cells, pilot screen, validation compound set (AID 2706;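 active means superoxide response below 65% of plate, a cut near 3 SD across the whole screen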;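 further: yeast exposed to compound for one week at 30 degrees C before staining; 100% = mean of all compound wells on the same plate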). The conditions noted are these: S. cerevisiae aging, superoxide DHE fluorescence; at 10 µM; stronger effect = lower value.
The target of assay [9] is Beta-adrenergic receptor kinase 1 (Homo sapiens) (UniProt P25098). Nature of the assay: GRK2 binders displacing RNA aptamer, biochemical, validation, human GRK2, bead flow cytometry (AID 488806;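 active means aptamer binding inhibition above 30%, about 3 SD of noise from non-fluorescent compounds; inactive means inhibition at or below 30%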). The conditions noted are these: bead-bound GRK2, FAM-aptamer displacement, at 10 µM, stronger effect = higher value.
The target of assay [10] is Beta-2 adrenergic receptor (Homo sapiens) (UniProt P07550). Nature of the assay: beta2AR agonists driving receptor internalization, pilot screen, cell-based, FAP fluorogen, flow cytometry, validation set (AID 504459;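 active means percent response above 42, roughly 3 SD of non-fluorescent test compounds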;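 further: agonist-driven loss of surface beta2AR via internalization measured by FAP dye flow cytometry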). The note with it: Am2.2-beta2AR cells, FAP surface receptor flow cytometry; at 10 µM; stronger effect = higher value.
In assay [11] the target is AP-2 complex subunit beta (Homo sapiens) (UniProt P63010). Nature of the assay: inhibitors of arrestin peptide binding to AP2, pilot screen, biochemical, validation set, GST-AP2 beads, flow cytometry (AID 504541;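 active means inhibition above 54%, about 3 SD of non-fluorescent compounds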;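 further: AP2 carries R879A mutation and is captured from E. coli lysate; bead-bound FITC arrestin peptide fluorescence measuring arrestin peptide binding to AP2; 0% = DMSO wells and 100% = excess unlabeled arrestin peptide control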). The note with it: FITC arrestin peptide, at 10 µM, stronger effect = higher value, AP2 beta2 appendage fragment, R879A mutant.
Assay [12] is described as follows: yeast V-ATPase proton transport modulators, S. cerevisiae, pHLuorin, HTS validation (AID 504600; in the data active means response above about 15%;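 further: plate controls were DMSO for no effect and reference compound for full effect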). The conditions noted are these: S. cerevisiae pHLuorin cytosolic pH, at 10 µM, stronger effect = higher value.
Assay [13] deals with anti-desmoglein-3 scFv antibody binding to human DSG3. Nature of the assay: inhibitors of anti-DSG3 scFv binding to DSG3, pilot screen, biochemical, validation compound set, bead-based, flow cytometry (AID 588368;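 active means binding below the plate cutoff, the plate median minus 3 SD, with a reading above zero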;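 further: signal is the median channel fluorescence of bead-bound GFP antibody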). The note with it: Protein G beads, DSG3-Fc, scFv-GFP binding, at 10 µM, stronger effect = lower value.
Assay [14] in a line: inhibitors of fungal efflux pumps CDR1, CDR2, MDR1, pilot screen, validation compound set, multiplex, phenotypic (AID 588506;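 active means efflux inhibition above 0.42, the validation set average plus 4 SD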;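 further: Nile Red retained in cells so higher fluorescence means more efflux inhibition; 0 = negative control wells and 1 = enniatin B 25 µM full block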). The note with it: S. cerevisiae pump-expressing triplex, Nile Red efflux flow cytometry; at 10 µM; stronger effect = higher value; the pumps come from Candida albicans.
In assay [15] the target is ATP-binding cassette sub-family B member 6 (Homo sapiens) (UniProt Q9NP58). Kind of assay: ABCB6 transporter inhibitors, pilot screen, K562-ABCB6 cells, flow cytometry, validation set (AID 588550;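 active means inhibition above the screen-wide mean plus 3 SD, about 51%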;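 further: 0% = DMSO wells and 100% = benzethonium chloride 70 µM positive control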). The note with it: K562-ABCB6 porphyrin accumulation, 1 h, at 10 µM, stronger effect = higher value.
A short description of assay [16]: promoters of myeloid differentiation in arrested cells, primary screen, cell-based, GFP/MAC1 double positive, flow cytometry, validation set (AID 588685).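 Further: compound exposure lasts four days before antibody staining and flow analysis; 0% = DMSO wells and 100% = 5 µM fulvestrant positive control.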 The conditions noted are these: ER-HoxA9 marrow cells, stronger effect = higher value, normalized: vehicle 0, fulvestrant 100.

AP-2 complex subunit beta (Homo sapiens), sequence (P63010 whole entry, looked up, the tested form may be a part, one chain of several): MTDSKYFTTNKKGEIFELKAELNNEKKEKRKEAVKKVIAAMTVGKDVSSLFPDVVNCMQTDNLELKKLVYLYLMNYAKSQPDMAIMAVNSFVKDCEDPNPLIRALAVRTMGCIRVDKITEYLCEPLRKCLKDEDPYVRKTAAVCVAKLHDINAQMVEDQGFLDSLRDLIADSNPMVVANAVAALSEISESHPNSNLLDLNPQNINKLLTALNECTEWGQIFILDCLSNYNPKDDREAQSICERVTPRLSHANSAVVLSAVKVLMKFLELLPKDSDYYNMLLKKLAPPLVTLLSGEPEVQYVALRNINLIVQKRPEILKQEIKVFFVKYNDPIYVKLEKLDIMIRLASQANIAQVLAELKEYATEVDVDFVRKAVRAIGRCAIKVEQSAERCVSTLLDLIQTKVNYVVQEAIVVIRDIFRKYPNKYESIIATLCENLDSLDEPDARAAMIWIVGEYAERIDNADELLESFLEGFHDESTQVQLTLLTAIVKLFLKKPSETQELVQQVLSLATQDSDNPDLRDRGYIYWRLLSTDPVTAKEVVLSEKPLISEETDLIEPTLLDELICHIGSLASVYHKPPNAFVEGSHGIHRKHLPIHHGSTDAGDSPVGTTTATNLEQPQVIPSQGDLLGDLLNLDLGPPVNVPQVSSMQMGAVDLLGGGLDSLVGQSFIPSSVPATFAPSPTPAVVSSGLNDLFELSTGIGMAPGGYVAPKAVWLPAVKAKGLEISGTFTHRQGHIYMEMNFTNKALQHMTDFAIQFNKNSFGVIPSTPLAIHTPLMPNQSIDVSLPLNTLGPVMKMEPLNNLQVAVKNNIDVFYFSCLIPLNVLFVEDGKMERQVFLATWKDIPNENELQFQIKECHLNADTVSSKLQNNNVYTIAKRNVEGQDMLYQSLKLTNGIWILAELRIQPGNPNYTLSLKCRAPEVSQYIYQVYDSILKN
Beta-2 adrenergic receptor (Homo sapiens), sequence (P07550 whole entry, looked up): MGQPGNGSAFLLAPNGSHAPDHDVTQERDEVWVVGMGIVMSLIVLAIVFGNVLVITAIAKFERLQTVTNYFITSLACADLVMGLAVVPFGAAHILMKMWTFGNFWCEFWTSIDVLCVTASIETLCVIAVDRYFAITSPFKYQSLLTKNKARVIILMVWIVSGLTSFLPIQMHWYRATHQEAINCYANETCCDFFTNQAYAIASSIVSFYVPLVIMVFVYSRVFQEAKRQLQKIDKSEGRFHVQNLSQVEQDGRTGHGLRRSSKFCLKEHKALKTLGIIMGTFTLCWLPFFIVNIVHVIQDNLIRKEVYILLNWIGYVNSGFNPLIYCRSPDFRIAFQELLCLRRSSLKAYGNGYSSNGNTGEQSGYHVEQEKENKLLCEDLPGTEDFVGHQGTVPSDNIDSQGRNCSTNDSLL
ATP-binding cassette sub-family B member 6 (Homo sapiens), sequence (Q9NP58 whole entry, looked up): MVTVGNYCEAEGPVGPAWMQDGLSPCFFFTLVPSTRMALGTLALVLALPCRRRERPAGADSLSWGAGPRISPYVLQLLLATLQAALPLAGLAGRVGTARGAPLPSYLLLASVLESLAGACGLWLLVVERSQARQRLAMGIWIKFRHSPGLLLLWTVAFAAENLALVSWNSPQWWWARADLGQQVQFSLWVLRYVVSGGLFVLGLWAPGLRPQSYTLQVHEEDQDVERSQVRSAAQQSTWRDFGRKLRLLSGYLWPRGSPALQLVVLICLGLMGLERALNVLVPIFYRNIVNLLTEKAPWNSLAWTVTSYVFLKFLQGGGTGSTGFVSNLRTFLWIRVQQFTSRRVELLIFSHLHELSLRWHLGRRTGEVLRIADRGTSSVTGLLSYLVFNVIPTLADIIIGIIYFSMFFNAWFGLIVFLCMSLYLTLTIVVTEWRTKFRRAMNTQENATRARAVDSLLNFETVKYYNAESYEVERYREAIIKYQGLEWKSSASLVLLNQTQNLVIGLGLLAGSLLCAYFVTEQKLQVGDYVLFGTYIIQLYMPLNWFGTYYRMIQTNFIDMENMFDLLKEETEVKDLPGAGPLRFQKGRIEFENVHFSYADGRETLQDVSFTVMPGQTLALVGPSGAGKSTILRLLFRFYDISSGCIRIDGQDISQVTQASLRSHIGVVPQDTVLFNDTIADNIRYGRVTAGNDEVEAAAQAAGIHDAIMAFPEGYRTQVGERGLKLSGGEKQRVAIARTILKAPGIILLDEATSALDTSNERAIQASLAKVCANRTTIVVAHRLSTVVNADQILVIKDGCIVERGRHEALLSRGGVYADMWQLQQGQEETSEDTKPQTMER
Beta-adrenergic receptor kinase 1 (Homo sapiens), sequence (P25098 whole entry, looked up): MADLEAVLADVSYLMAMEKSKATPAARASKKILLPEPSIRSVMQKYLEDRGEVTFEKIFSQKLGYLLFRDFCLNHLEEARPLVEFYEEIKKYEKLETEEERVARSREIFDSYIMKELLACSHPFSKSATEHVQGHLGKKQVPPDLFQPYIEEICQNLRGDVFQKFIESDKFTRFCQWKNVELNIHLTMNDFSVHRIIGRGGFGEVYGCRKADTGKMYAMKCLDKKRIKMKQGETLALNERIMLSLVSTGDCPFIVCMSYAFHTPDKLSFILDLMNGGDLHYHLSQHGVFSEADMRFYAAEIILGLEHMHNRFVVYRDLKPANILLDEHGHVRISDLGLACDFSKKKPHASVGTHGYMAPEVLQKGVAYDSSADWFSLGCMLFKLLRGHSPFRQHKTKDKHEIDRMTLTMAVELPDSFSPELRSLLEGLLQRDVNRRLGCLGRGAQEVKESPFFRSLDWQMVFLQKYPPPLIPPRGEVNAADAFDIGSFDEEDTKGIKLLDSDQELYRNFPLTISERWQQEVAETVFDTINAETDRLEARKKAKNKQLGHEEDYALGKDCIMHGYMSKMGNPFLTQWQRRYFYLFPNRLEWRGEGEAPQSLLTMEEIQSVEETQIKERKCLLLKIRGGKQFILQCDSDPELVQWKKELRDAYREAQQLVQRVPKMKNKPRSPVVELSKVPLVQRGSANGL
Integrin beta-1 (Homo sapiens) + Integrin alpha-4 (Homo sapiens), sequence (P05556 whole entry, looked up): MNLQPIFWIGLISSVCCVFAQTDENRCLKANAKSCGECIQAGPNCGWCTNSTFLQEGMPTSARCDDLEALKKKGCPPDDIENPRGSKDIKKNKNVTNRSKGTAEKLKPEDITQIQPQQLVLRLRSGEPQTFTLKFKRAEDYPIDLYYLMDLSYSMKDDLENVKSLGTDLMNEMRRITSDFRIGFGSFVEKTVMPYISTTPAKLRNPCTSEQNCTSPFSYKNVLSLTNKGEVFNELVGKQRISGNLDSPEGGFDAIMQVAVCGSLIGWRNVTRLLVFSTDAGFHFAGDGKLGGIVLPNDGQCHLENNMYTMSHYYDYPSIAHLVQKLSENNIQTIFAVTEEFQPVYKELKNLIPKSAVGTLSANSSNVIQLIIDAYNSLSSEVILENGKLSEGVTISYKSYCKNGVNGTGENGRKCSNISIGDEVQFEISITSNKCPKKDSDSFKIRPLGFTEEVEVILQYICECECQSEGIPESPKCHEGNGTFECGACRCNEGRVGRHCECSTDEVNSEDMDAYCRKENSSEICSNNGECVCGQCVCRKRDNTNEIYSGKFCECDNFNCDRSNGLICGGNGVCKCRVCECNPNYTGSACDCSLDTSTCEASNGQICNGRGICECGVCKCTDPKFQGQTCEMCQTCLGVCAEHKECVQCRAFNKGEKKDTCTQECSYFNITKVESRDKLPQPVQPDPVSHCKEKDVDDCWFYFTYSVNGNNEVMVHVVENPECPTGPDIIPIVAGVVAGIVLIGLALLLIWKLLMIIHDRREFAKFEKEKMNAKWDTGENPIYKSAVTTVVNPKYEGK
Integrin beta-1 (Homo sapiens) + Integrin alpha-4 (Homo sapiens), sequence (P13612 whole entry, looked up): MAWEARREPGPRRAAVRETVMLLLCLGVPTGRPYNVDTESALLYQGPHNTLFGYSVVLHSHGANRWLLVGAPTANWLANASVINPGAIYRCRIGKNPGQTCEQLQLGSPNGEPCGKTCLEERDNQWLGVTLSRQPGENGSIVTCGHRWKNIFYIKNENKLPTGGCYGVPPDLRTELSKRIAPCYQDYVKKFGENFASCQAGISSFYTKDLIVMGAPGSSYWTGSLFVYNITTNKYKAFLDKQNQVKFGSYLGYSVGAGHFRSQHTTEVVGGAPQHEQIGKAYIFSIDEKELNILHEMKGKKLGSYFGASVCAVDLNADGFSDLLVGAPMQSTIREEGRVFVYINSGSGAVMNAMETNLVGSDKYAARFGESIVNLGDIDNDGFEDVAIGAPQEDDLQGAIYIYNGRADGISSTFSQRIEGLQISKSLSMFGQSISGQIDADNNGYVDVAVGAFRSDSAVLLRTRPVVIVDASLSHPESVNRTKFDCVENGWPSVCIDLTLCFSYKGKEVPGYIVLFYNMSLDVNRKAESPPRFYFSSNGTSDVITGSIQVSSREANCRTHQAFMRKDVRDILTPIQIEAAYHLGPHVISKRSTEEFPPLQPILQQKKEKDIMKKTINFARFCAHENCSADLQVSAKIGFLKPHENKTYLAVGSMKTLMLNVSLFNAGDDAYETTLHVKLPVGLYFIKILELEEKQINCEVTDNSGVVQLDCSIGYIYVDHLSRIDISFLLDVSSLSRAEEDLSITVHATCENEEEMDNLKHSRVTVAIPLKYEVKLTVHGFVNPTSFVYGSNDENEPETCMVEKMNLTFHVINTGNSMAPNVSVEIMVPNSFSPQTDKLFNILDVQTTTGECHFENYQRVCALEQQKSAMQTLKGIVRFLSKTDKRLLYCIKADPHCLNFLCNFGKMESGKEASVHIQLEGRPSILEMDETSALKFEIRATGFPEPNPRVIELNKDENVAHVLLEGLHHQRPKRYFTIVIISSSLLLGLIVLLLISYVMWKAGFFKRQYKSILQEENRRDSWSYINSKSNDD

As to `COc1ccc(Cc2noc(CN(C)CC3(N4CCOCC4)CCCCC3)n2)cc1OC`, in assay [1], the percent of DMSO control GFP is 94.3% (inactive). In addition, the GFP response vs DMSO in assay [2] is 99.7% (inactive); in assay [4], 95.9% (inactive). In assay [3], the percent response of DMSO control was 106% (inactive). Besides, the GFP response, % of DMSO in assay [5] was 98.3% (inactive). The double positive events in [6] came to 60.5%. Also, the vesicle binding response in [6] is 80.5% (inactive). In addition, the inhibition (in general, the change of the read-out against control, counted positive when it falls) was 2.93% (inactive) in assay [7], -7.18% (inactive) in assay [11] and 36% (inactive) in assay [15]. Further, the superoxide response (% of plate) in [8] is 108% (inactive). Further, in assay [9], the aptamer binding inhibition was 2% (inactive). Moreover, the response is 8.59% (inactive) in assay [10] and 2.83% (inactive) in assay [12]. In addition, the binding (% of control) in [13] was 102% (inactive). Moreover, in assay [14], the efflux inhibition (fraction of control) was 0.22 (inactive). Besides, the differentiation response in [16] was -10.4% (inactive).

Regarding `NCCc1cnc[nH]1`, in assay [1], the percent of DMSO control GFP is 89.8% (inactive) and 102% (inactive). The GFP response vs DMSO is 129% (inactive) and 104% (inactive) in assay [2]; 78.7% (inactive) and 113% (inactive) in assay [4]. In assay [3], the percent response of DMSO control is 101% (inactive) and 102% (inactive). Besides, the GFP response, % of DMSO in assay [5] is 84.5% (inactive) and 117% (inactive). Also, in [6], the double positive events is 55.6% and 61.9%. Further, the vesicle binding response in [6] was 192% (inactive) and 166% (inactive). In addition, the inhibition in assay [7] was -33.3% (inactive) and -35.2% (inactive); in assay [11], -4.51% (inactive) and -1.77% (inactive); in assay [15] it was 5% (inactive) and -3% (inactive). In [8], the superoxide response (% of plate) is 105% (inactive) and 109% (inactive). Further, in assay [9], the aptamer binding inhibition was 3% (inactive) and 0% (inactive). The response in [10] is -15.1% (inactive) and -30.5% (inactive); in assay [12], 25.1% (active) and 47.3% (active). In addition, the binding (% of control) in assay [13] was 105% (inactive) and 106% (inactive). In addition, the efflux inhibition (fraction of control) in [14] was 0.09 (inactive) and 0.04 (inactive). In assay [16], the differentiation response is -5.73% (inactive) and -4.99% (inactive).

For `CCCCOc1ccc(CC(=O)NO)cc1`, the percent of DMSO control GFP in assay [1] is 87.8% (inactive). The GFP response vs DMSO is 113% (inactive) in [2] and 75.9% (inactive) in [4]. Moreover, the percent response of DMSO control in [3] is 106% (inactive). For the same compound, the GFP response, % of DMSO in assay [5] is 75% (inactive). In [6], this compound had a double positive events of 48.1%. Besides, the vesicle binding response in [6] was 214% (inactive). Also, the inhibition in assay [7] was -3.24% (inactive); in [11], 3.29% (inactive); in assay [15] it was 9% (inactive). Further, the superoxide response (% of plate) in assay [8] was 121% (inactive). The aptamer binding inhibition in assay [9] is -2% (inactive). Besides, the response in assay [10] is -26.1% (inactive); in [12] it was 1.03% (inactive). Besides, the binding (% of control) in assay [13] is 104% (inactive). In assay [14], the efflux inhibition (fraction of control) is 0.09 (inactive). In addition, the differentiation response in assay [16] was 2.46% (inactive).

As to `Cc1ccc(Cl)c(OCCCN(C)Cc2ccccc2)c1`, the percent of DMSO control GFP in assay [1] was 100% (inactive). Also, the GFP response vs DMSO was 96.6% (inactive) in [2] and 106% (inactive) in assay [4]. Also, in assay [3], the percent response of DMSO control is 98.3% (inactive). Further, the GFP response, % of DMSO in assay [5] is 106% (inactive). In assay [6], this compound returned a double positive events of 64.5%. The vesicle binding response in assay [6] is 161% (inactive). The inhibition was 13.4% (inactive) in [7], 0.6% (inactive) in assay [11] and 19% (inactive) in assay [15]. The superoxide response (% of plate) in assay [8] was 95% (inactive). In assay [9], the aptamer binding inhibition was 2% (inactive). Besides, the results for the response in [10] and in [12] were -6.56% (inactive) and 0.72% (inactive), respectively. Besides, the binding (% of control) in [13] is 112% (inactive). Also, the efflux inhibition (fraction of control) in assay [14] is -0.26 (inactive). The differentiation response in [16] was -6.96% (inactive).
